Only some compounds are listed: those with a hit (about 3.8% of all), similar ones and a draw of the others.
hDAT+cocaine: modulates human dopamine transporter uptake under cocaine; 1.3% of 110,000 active; LLC-PK1 hDAT cells, [14C]-dopamine uptake with cocaine IC80; actives deviate in either direction; B-score at 10 µM; AID 449768; Q01959;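 active = Z score or B-score, a plate-position-corrected score, falls beyond the plate's 99.7% confidence bounds, in either direction; inactive = both scores lie inside the 99.7% bounds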;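 also: scored against the spread of the other compound wells on the same plate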
Target sequence (Q01959 whole entry, looked up): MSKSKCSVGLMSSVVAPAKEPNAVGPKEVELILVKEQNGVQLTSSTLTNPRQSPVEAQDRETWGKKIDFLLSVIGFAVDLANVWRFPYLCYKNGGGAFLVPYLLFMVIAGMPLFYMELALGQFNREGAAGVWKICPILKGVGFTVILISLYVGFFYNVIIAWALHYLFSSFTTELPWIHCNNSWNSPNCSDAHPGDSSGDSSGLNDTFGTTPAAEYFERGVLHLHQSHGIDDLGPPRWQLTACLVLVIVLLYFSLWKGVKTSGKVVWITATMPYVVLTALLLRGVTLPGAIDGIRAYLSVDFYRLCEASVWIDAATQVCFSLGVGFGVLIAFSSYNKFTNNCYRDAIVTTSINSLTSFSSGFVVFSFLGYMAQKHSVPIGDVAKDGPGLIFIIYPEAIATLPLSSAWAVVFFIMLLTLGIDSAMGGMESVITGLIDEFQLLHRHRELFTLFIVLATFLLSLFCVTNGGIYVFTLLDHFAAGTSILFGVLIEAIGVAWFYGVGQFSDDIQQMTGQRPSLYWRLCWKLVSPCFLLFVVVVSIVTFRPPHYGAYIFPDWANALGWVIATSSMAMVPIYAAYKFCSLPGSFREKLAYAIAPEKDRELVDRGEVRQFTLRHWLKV
ERa coact pot: ER-alpha (human) coactivator binding potentiation; coactivator binding (% of control), % at 25.6 µM; 1.3% of 86,000 active; TR-FRET ERalpha-LBD/SRC-Cy5 coactivator binding, 2 h; 100 = basal binding, no effect; AID 639; in the data active = activity above about 200%;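 also: binding measured in presence of low estradiol as agonist stimulus; 0% = peptide alone without receptor and 100% = receptor with peptide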
ERb SRC1 inh: ER-beta (human) coactivator binding inhibition; Q92731; TR-FRET ER-beta LBD / SRC1-Cy5 peptide binding; receptor agonist-loaded with 1 µM estradiol; inhibition, % at 25.6 µM; 1.3% of 86,000 active;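 active = compounds whose percent inhibition of the receptor-coactivator binding signal exceeds about 50% in the single-dose screen, limit read from the data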;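 also: 0% = receptor plus peptide wells without compound and 100% = peptide-only wells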
MT1-MMP txn act: MT1-MMP promoter transcription activation; HT1080 MT1-MMP promoter luciferase reporter, luminescence, overnight; hits give high values; AID 750; activation factor at 10 µM; 0.16% of 86,000 active;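 active = activation factor of at least 2 for MT1-MMP transcription at 10 µM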
ERa coact inh: ER-alpha (human) coactivator binding inhibition; TR-FRET ER-alpha LBD / SRC-1 peptide, estradiol-bound; P03372; inhibition, % at 25.6 µM; 1.7% of 86,000 active; in the data active = inhibition above about 50%;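 also: 0% = receptor plus peptide control and 100% = peptide only without receptor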
* = called active by the depositor; . = no result shown; [ ] = dose if it differs, or a comment.

SMILES	hDAT+cocaine	ERa coact pot	ERb SRC1 inh	MT1-MMP txn act	ERa coact inh
Clc1ccccc1C(c1ccccc1)(c1ccccc1)n1ccnc1	0.62	.	.	.	.
CCOC(=O)CC1C(=O)NCCN1S(=O)(=O)c1ccc(Cl)cc1Cl (stereo not drawn)	-0.07	.	.	.	.
CCC/C=C(\CCC)C(NS(=O)(=O)c1ccccc1)c1ccc(C(F)(F)F)cc1 (stereo not drawn)	.	.	.	1.2	.
CCOc1ccccc1C1C(C#N)=C(N)Nc2onc(-c3ccccc3)c21 (stereo not drawn)	-0.03	378*	1	1.1	-4
OC1(c2cccc(C(F)(F)F)c2)CCNCC1	-0.3	86	70*[fluorescence artefact?]	1	16
Cc1nc(N2CCC(C)CC2)c2nnn(Cc3ccccc3)c2n1	3.1*	116	1	1.2	-4
O=C(O)CSc1nnc(-c2cccnc2)n1Cc1ccccc1	-7*	87	-4	0.9	3
COc1ccc2nc3oc(C(=O)N4CCN(c5cccc(Cl)c5)CC4)cc3cc2c1	0.025	113	35	1.1	62*[fluorescence artefact?]
CCOc1ccc2nc(-c3ccccc3)nc(SCC(=O)Nc3ncc(C)s3)c2c1	-0.0017	.	.	.	.
COc1ccc2oc(C(=O)OCC(=O)c3ccc4c(c3)OCCO4)c(C)c2c1	-1.5	229*	0	1.1	7
CN(C)C(CNC(=O)c1cccc(S(=O)(=O)N2CC3(C)CC2CC(C)(C)C3)c1)c1ccco1 (stereo not drawn)	0.54	83	7	1.1	0
COc1cccc(-c2cc3nc(-c4ccccc4)cc(N4CCC5(CC4)OCCO5)n3n2)c1	1.5	210*	14	1.2	21
O=c1nc2n(c3ccccc13)Cc1ccccc1-2	.	137	5	1.1	10
Cc1cccc(NC(=O)C2CCN(S(=O)(=O)c3c(C)nn(C)c3C)CC2)n1	-0.12	114	57*	1.1	2
CC(=O)Nc1sc2c(c1C#N)CCCCC2	-0.42	111	-1	1.2	-5
COC(=O)c1ccc(-c2nc3ccccc3o2)cc1	.	111	24	1.6	1
O=C(NCc1cccnc1)NC1(C(F)(F)F)Oc2ccccc2O1	-5.8*	104	-1	1.3	3
CCOC(=O)c1c(C)n(C)c2ccc(OCC(O)Cn3c(C)nc4ccccc43)cc12 (stereo not drawn)	2*	.	.	1.1	.
C=CCn1c(COc2ccccc2-c2ccccc2)nnc1SCC(=O)NC(=O)NCc1ccco1	1.2	91	7	1.1	-2
CCCNS(=O)(=O)c1ccc(OCC(=O)N2CCOCC2)cc1	-0.18	104	-28	1.3	-24
Cc1ccc(C)c(NC(=S)NC(NC(=O)Cc2cccc3ccccc23)C(Cl)(Cl)Cl)c1 (stereo not drawn)	-1.3	59	69*	1.1	68*[fluorescence artefact?]
Cc1cccc(Cn2cnc3ccccc32)c1	-0.64	92	10	.	20
Clc1cc(Cl)c2nc(N3CCCCC3)sc2c1	-0.81	105	-1	2.1*	-1
CN(C)CCN1CCc2ccccc21	-0.85	48	55*[fluorescence artefact?]	1.1	40
Cc1ccc2nc(NC(=O)CSc3ncnc4c3oc3ccccc34)sc2c1	.	89	20	.	28
SMILES	hDAT+cocaine	ERa coact pot	ERb SRC1 inh	MT1-MMP txn act	ERa coact inh
CC(=O)Nc1ccc(Nc2nc(C)nc3c2oc2ccccc23)cc1	-0.038	96	6	1	-2
CCOC(=O)c1cc(=O)n2[nH]c(-c3ccc(C)cc3)cc2n1	1.2	98	5	1.2	7
O=C(CCn1c(=O)oc2ccccc21)N1CCCCCC1	-0.02	116	-30	1.2	-21
COc1ccc(-c2cc(-c3ccccc3O)[nH]n2)cc1	-0.87	83	-8	2.5*	-8
NC(=O)C1CCN(C(=O)C2c3ccccc3C(=O)N3CCc4ccccc4C23)CC1 (stereo not drawn)	1.4	97	-2	1.3	-3
Clc1ccc(OCc2nnc(SCCN3CCCCC3)n2Cc2ccco2)cc1	3.3*	125	5	1	8
COC(=O)[C@@]1(Cc2ccc(OC)cc2)[C@H]2c3cc(C(=O)N(C)C)n(Cc4ccccn4)c3C[C@H]2CN1C(=O)c1ccccc1	.	.	.	1.1	.
c1coc(-c2nc3ccccc3nc2-c2ccco2)c1	0.36	28	93*[fluorescence artefact?]	1	84*[fluorescence artefact?]
CN1CCN(S(=O)(=O)c2ccc(NC(=O)Cc3cccs3)cc2)CC1	-0.43	72	44	1.1	40
CCn1c(SCC(=O)Nc2ccc3c(c2)c2ccccc2n3CC)nnc1-c1ccco1	.	83	49	0.9	63*
COc1ccc2[nH]c3c(NCCCN4CCCC4=O)ncnc3c2c1	2.9*	103	-9	1.5	-1
CCOc1ccc2nc(SCC#N)c(C#N)cc2c1	0.51	252*	12	1.1	12
CCn1c2ccccc2c2nnc(SCC(=O)N3CC(C)OC(C)C3)nc21 (stereo not drawn)	-8.8*	112	-2	1	10
CC(C)Oc1ccc(Cl)cc1Nc1nc(NCCO)nc(N2CCCC2)n1	0.49	.	.	.	.
CN1CCN(S(=O)(=O)c2ccc(N(C)CC(=O)Nc3ccc(F)cc3)nc2)CC1	-1.9	162	8	1.1	-6
COc1ccc2nc(SCC(=O)N3CCN(c4ccc(F)cc4)CC3)c(C#N)cc2c1	0.35	481*[fluorescence artefact?]	19	1.2	14
O=C(CSc1nc2ccccc2s1)NC(=O)NCc1ccco1	-0.18	141	21	1.2	14
CCCCNC(=O)c1c(N)n(/N=C/c2ccccn2)c2nc3ccccc3nc12	0.22	.	.	1.4	.
CCC(C)[C@H]1CN=C(N)N1CCc1cccc(F)c1 (stereo partly drawn)	0.4	.	.	.	.
O=C(Nc1ccc2c(c1)OCCO2)c1c(F)cccc1F	-0.49	98	-3	0.8	-9
C/C(=C\C1CCCCC1)C(NC(=O)c1cccnc1)c1ccc(-c2ccccc2)cc1 (stereo not drawn)	.	.	.	1.2	.
CCc1c(C)sc(NC(=O)c2cc(-c3ccc(OC)c(OC)c3)on2)c1C#N	0.4	60	23	1.1	2
CCOc1ccc2nc(SCC(=O)c3ccc(C)s3)sc2c1	-0.051	221*	0	.	22
O=C(Cn1ncc2c(=O)oc3ccccc3c21)Nc1nc2ccccc2s1	-1.1	429*	-4	1.2	6
CC1Cc2nc(SCC(=O)Nc3nc4ccccc4s3)n(C)c(=O)c2S1 (stereo not drawn)	0.5	113	2	.	-1
